Screening results: PubChem, National Center for Advancing Translational Sciences (NCATS)
BAZ2B inh: BAZ2B (human) inhibition; 4.4% of 360,000 active; Potency, µM (top dose mostly 114 µM), for the others: at the top dose activity change, negative = inhibition, usual class: inhibitors; AlphaScreen BAZ2B-H3K14Ac peptide displacement; also: potency is read from the fitted curve at half-maximal effect; % is scaled to controls: 0 for no effect and ±100 for the full control effect; nearly all actives have a fitted effect of over 60% in size
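Protein-peptide AlphaScreen: BAZ2B 50 nM, b-H3K14Ac 50 nM, 1x PBS pH 7.4 + 0.01% Tween-20. Preincubation 30 min RT; cpd 30 min RT (top 110 uM); beads 20 min RT, light-protected.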
PLK1 PBD block: blocks phosphopeptide binding to human PLK1 polo-box domain | Plk1 PBD binding of FITC phosphopeptide, fluorescence polarization | Potency, µM, without a hit: max response, negative = inhibition, usual class: inhibitors | 2.8% of 360,000 active | AID 720504; also: potency is read from the fitted curve at half-maximal effect; series mostly up to about 57 µM; % is scaled to controls: 0 for no effect and ±100 for the full control effect; nearly all actives have a fitted effect of over 65% in size
PI5P4Ka inh: blocks human PI5P4K alpha kinase activity; P48426; AID 652105; PI5P4Kalpha enzyme, ADP-Glo luminescence, 60 min; hits give low values; 1.2% of 330,000 active; max response, %; active = max response of -50% or lower; inconclusive = between -30% and -50%; inactive = -30% or higher; also: value at the top dose of about 77 µM; % is scaled to controls: 0 for no effect and ±100 for the full control effect
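Single end-point luminescence (ADP-Glo) quantified ADP from PI5P4Kalpha turnover; ATP 5 microM final, 1 h at RT, 0.1% CHAPS and 0.28 mM EGTA in HEPES pH 7.4.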
JMJD2A Tudor inh: JMJD2A Tudor domain (human) inhibition. O75164. AlphaScreen JMJD2A-Tudor / H3K4me3 peptide binding. Potency, µM (top dose mostly 114 µM), for the others: top-dose activity change, negative = inhibition, actives largely listed as inhibitors. 4.4% of 390,000 active. AID 504339; also: potency is read from the fitted curve at half-maximal effect; % is scaled to controls: 0 for no effect and ±100 for the full control effect; nearly all actives have a fitted effect of over 50% in size
Target sequence (O75164 whole entry, looked up, the tested form may be a part): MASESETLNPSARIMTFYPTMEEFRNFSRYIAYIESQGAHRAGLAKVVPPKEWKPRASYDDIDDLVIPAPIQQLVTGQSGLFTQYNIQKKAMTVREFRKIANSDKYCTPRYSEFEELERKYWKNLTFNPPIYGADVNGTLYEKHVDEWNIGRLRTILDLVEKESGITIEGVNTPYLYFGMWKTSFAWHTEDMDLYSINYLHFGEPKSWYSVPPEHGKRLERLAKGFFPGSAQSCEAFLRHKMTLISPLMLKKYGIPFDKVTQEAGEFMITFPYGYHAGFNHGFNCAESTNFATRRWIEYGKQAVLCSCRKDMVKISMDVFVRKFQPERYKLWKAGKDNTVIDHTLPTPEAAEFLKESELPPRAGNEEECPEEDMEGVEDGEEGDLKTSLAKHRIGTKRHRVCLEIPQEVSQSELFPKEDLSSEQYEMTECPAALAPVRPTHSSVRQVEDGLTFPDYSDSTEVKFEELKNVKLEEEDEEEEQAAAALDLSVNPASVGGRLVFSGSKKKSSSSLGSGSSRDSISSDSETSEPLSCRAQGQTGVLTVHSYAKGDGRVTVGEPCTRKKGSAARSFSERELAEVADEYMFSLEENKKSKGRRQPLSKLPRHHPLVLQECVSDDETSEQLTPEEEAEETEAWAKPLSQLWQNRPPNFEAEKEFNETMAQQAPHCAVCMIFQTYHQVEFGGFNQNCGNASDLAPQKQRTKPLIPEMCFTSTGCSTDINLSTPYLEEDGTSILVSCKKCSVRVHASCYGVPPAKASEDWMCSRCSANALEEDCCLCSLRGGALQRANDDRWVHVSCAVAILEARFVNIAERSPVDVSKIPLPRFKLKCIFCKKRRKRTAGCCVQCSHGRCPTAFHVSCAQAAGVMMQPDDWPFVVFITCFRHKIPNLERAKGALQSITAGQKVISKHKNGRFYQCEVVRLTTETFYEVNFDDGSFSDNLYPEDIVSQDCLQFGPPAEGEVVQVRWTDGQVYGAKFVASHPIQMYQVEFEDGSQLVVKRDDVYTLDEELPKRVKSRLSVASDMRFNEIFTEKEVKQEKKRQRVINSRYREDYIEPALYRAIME
G9a block: blocks human histone lysine methyltransferase G9a | Q96KQ7 | G9a H3K9 monomethylation, AlphaScreen, 2 h | Potency, µM (highest dose often 102 µM), for inactives: top-dose activity, negative = inhibition, hits mostly inhibitors | 8.8% of 350,000 active | AID 504332; also: potency is read from the fitted curve at half-maximal effect; % is scaled to controls: 0 for no effect and ±100 for the full control effect; nearly all actives have a fitted effect of over 75% in size
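AlphaScreen detection with an anti-monomethyl H3K9 antibody quantified product after a 2 h room-temperature reaction containing 500 nM biotinylated H3K9 peptide, 20 µM SAM and 20 nM enzyme, which had been preincubated 15 min with compound.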
HP1b binding inh: blocks HP1-beta chromodomain binding to methylated histone tails; P83916; Potency, µM (series often up to 114 µM), for inactives: top-dose activity change, negative = inhibition, actives largely listed as inhibitors; AlphaScreen HP1-beta / biotin-H3K9me3 peptide binding; 0.56% of 390,000 active; also: potency is read from the fitted curve at half-maximal effect; nearly all actives have a fitted effect of over 70% in size
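AlphaScreen: HP1-beta (50 nM) preformed 30 min with biotin-H3(1-18)K9me3 peptide (50 nM) in PBS pH 7.4, 0.01% Tween-20. Compound added for 30 min at RT, then streptavidin donor/nickel chelate acceptor beads (10 ug/mL) for 30 min.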
TbPYK inh: Trypanosoma brucei pyruvate kinase inhibition, cherry-pick confirmation. shares compounds with PLK1 PBD block. recombinant TbPYK, Kinase-Glo ATP luminescence. Potency, µM (titrated, usually from 76.9 µM), inactives show at the top dose activity change, negative = inhibition, actives largely listed as inhibitors. 67% of 890 active; also: potency is read from the fitted curve at half-maximal effect; % is scaled to controls: 0 for no effect and ±100 for the full control effect; nearly all actives have a fitted effect of over 70% in size
TbPYK ADP-Glo: TbPYK inhibition, orthogonal confirmation; shares compounds with PLK1 PBD block; recombinant TbPYK, ADP-Glo luminescence, 60 min; Potency, µM (doses to about 76.9 µM), for the others: at the highest dose activity change, negative = inhibition, usual class: inhibitors; 62% of 890 active; also: potency is read from the fitted curve at half-maximal effect; % is scaled to controls: 0 for no effect and ±100 for the full control effect; nearly all actives have a fitted effect of over 75% in size
* marks the source's active call; other numbers are inactive results; ? = inconclusive; · = no result given; [ ] = another dose, or the depositor's remark. In the library only some 12% were active in any assay of this set; here they are far more common. Unless noted, calls follow the shape of the dose curve; as a rule, active = well fitted curve in the direction sought with a large enough effect; inconclusive = small, poorly fitted or top-dose-only effect, or another doubt; inactive = no such curve, though single readings can be large; an effect the other way counts as inactive or inconclusive.

SMILES	BAZ2B inh	PLK1 PBD block	PI5P4Ka inh	JMJD2A Tudor inh	G9a block	HP1b binding inh	TbPYK inh	TbPYK ADP-Glo
O=C(c1ccccc1)c1ccccc1N1C(=O)C=CC1=O	-27.6%	3.36µM*	?	17.8µM*	0.794µM*	11.2µM*	3.98µM*	3.98µM*
Cc1noc(C)c1COc1ccccc1C(=O)Nc1cccc(S(=O)(=O)N(C)C)c1	5.5%	-5.3%	2.2	-17.1%	-38.2%	8.5%	·	·
CC(C)(C)C(=O)c1c(N)[nH]c(C(=O)c2ccccc2)c1-c1ccc(Br)cc1	·	-7.8%	5.1	·	·	·	·	·
COc1ccc(NC(=O)C(NS(=O)(=O)c2ccc3c(c2)CCCC(=O)N3)C(C)C)c(OC)c1 (stereo not drawn)	-2.7%	·	·	-21.8%	-6.3%[59 µM]	22.3%	·	·
CCOc1ccc(S(=O)(=O)NCCc2sc3nc(-c4ccc(F)cc4)nn3c2C)cc1	-1.4%	·	·	-3.6%	4.8%[59 µM]	36.4%	·	·
O=C(Nc1ccc(C(=O)N2CCCC2)cc1)c1ccccc1	·	-6.5%	-28.4	-13.0%	·	55.4%	28.2µM*	8.4%
CCOC(=O)C1=C(C)NC(SC)=C(C#N)C1CC(C)C (stereo not drawn)	18.9%	0.2%	3.0	10.0%	-7.1%[12.7 µM]	46.6%	·	·
CN(C)c1ccc(C(=S)N2CCN(Cc3ccccc3)CC2)cc1	35.5µM*	4.23µM*	-12.4	56.2µM*	8.91µM*	?	5.01µM*	4.47µM*
CCN1/C(=C/c2ccc3ccccc3[n+]2CC)C=Cc2ccccc21	?	-22.0%	?	35.5µM*	11.2µM*	17.8µM*	11.2µM*	?
CC1=C/C(=C(\c2cc(C)c(O)c(Br)c2)c2ccccc2S(=O)(=O)O)C=C(Br)C1=O	20µM*	-14.1%	-77.4*	?	14.1µM*	28.2µM*	12.6µM*	13.3%
